18 compounds from PubChem BioAssay (NCI) can be followed below.

This is part of a sample that, as a whole, favours compounds with a hit. Of some 79,000 tested, about 15% had one in any assay. Activity calls are given as the source filed them. No stated cut-off is given here; in the data, active means growth inhibition above about 70%; inactive means the rest.

A short description of this test: NCI Yeast Anticancer Drug Screen. Data for the cln2 rad14 strain (AID 165).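 Further: 0% = growth equal to vehicle treated cultures.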 As to conditions: S. cerevisiae cln2 rad14 strain, at 50.0 µM, hits give high values. A digest of the protocol:
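Growth of compound-exposed yeast (cln2 rad14 genotype) measured and expressed as inhibition relative to vehicle.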
As for `CCc1ccc(/C(C)=N/NC(N)=S)cc1`, the growth inhibition is 54.8% (inactive).

As for `CC(C)/C=C1\CCOC1=O`, the growth inhibition is 44.5% (inactive).

In the case of `COc1c(C(=O)/C(=N/Nc2ccccc2)C(C)=O)c(O)c(OC)c2occc12`, the growth inhibition was 33% (inactive).

Consider `COc1ccc(CC/C(=N/O)c2ccccc2)cc1`, for which the growth inhibition was 97% (active).

Take `CCOC(=O)C1(C#N)C(c2ccccc2)C1(C#N)C#N` (stereo not drawn): the growth inhibition is 97.8% (active).

`COc1ccc(OC)c(/C=C/NC=O)c1`: the growth inhibition was 49.2% (inactive).

As to `CC(=O)Oc1ccc(-c2ccc(Br)cc2)cc1`, the growth inhibition was 97.8% (active).

Take `COC(=O)/C(C#N)=C/c1cc(OC)c(O)cc1Br`: the growth inhibition is 43.8% (inactive).

As for `CCC(C1SC(=S)NC1=O)C1SC(=S)NC1=O` (stereo not drawn), the growth inhibition was 82.9% (active).

With `CCC(C)c1ccc(O)c(C(C)c2ccccc2)c1` (stereo not drawn), the growth inhibition was 90.3% (active).

As to `C/C(=N\NC(=S)N1CCN(c2ccccc2)CC1)c1nccs1`, the growth inhibition is 90.9% (active).

As to `COc1ccc2c(C(=O)c3ccccc3)c3[n+](cc2c1OC)CCc1cc2c(cc1-3)OCO2`, the growth inhibition was 30.1% (inactive).

Take `Cc1cccc(C[N+](C)(C)CCCO)c1C`: the growth inhibition is 46.1% (inactive).

On to `c1ccc(N=C2SC3=NCCN3C2=Nc2ccccc2)cc1`, for which the growth inhibition was 46.6% (inactive).

`Cc1ccc(SCc2ccccc2Cl)nn1`: the growth inhibition was 31.1% (inactive).

With `CCCc1cc(=O)oc2c3c(c4c(c12)OC(C)(C)CC4)O[C@H](C)[C@H](C)C3=O`, the growth inhibition is 90.3% (active).

As to `CC1(C)COC(c2cccc(C(O)c3ccc(Cl)cc3)c2)=N1` (stereo not drawn), the growth inhibition is 40.5% (inactive).

Turning to `CCOC(=O)c1cc(NC(=O)c2cc(NC(=O)c3cc(NC(=O)c4c(-c5ccccc5)noc4C)cn3C)cn2C)cn1C`, the growth inhibition was 14.8% (inactive).
